Data on 35 compounds can be found in ChEMBL document CHEMBL2218924, “A broad activity screen in support of a chemogenomic map for kinase signalling research and drug discovery” (Biochem J, 2013).

For orientation: residual activity means the signal under treatment as a percentage of the control signal.

The target in the first assay is T1, Tyrosine-protein kinase TXK (Homo sapiens) (UniProt P42681).
T1 sequence (whole entry): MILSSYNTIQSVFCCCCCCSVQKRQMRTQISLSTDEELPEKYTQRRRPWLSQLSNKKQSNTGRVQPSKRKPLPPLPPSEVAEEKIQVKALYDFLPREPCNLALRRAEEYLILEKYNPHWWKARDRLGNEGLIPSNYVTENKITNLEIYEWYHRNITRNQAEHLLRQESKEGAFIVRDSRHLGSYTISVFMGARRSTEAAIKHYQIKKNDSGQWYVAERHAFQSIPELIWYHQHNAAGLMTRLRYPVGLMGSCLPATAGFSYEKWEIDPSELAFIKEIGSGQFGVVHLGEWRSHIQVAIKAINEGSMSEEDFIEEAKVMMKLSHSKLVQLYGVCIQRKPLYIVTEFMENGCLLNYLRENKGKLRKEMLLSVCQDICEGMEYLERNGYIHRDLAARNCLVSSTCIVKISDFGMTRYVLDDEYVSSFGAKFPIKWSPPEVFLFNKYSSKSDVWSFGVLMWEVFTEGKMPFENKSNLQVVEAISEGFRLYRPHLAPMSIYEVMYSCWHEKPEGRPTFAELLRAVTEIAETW
Conditions: at 1 µM.
`Nc1cccc(-c2cc3c(Oc4cccc(O)c4)ncnc3[nH]2)c1`: the residual activity was 27%. Same read-out and setting: next, `COc1ccc(S(=O)(=O)N(CCO)c2ccccc2CN(C)C/C=C/c2ccc(Cl)cc2)cc1`: 94%; `O=C1Nc2ccccc2/C1=C1/Nc2ccccc2/C1=N\OCCC(O)CO` (configuration not stated): 31%; `COc1cc2ncnc(Nc3ccc(NC(=O)c4ccccc4)cc3)c2cc1OC`: 95%. Still for that read-out and setting: as for `N#Cc1cnc2cnc(NCc3cccnc3)cc2c1Nc1ccc(F)c(Cl)c1`, the figure is 86%.

`Ic1cccc(CSc2nnc(-c3ccncc3)o2)c1`: the residual activity was determined as 75%.

`O=C(Nc1cccc(Nc2cc(Nc3cccc(C(F)(F)F)c3)ncn2)c1)C1CC1`: the residual activity is 109%. Still for that read-out and setting: as for `O=[N+]([O-])c1ccc(-c2nc(-c3ccc(F)cc3)c(-c3ccncc3)[nH]2)cc1`, the figure is 61%; as for `N#CC(C#N)=C(N)/C(C#N)=C/c1ccc(O)cc1`, 78%; as for `O=Nc1c(-c2c(O)[nH]c3ccccc23)[nH]c2ccccc12`, 45%. For the compound `O=C1Nc2cc(Br)ccc2/C1=C1/Nc2ccccc2/C1=N\O`, the residual activity was determined as 13%. The same measure, in the same setting: as for `COc1cc2ncc(-c3ccccc3)nc2cc1OC`, the figure is 96%; as for `O=C1NC(=O)/C(=C/c2ccc3c(c2)OC(F)(F)O3)S1`, 109%; as for `CC(=O)c1ccc(N2CCOCC2)cc1O`, 85%. Still for that read-out and setting: as for `Nc1n[nH]c2nnc(-c3c(-c4ccccc4)nn4ccccc34)cc12`, the figure is 77%; as for `Nc1nc(Nc2ccc(S(N)(=O)=O)cc2)nn1C(=S)Nc1c(F)cccc1F`, 71%; as for `Cn1cnc2cc3c(Nc4cccc(Br)c4)ncnc3cc21`, 89%.

In another assay the target is T1, Tyrosine-protein kinase TXK (Homo sapiens). Conditions: at 10 µM.
For `c1ccc(-c2n[nH]cc2-c2ccnc3ccccc23)nc1`, the residual activity is 64%.

For the compound `Cn1nc2c3c(cccc31)C(=O)c1ccccc1-2`, the residual activity came to 61%. Same read-out and setting: next, `COc1ccc(CNc2nc(N(CCO)CCO)nc3c2ncn3C(C)C)cc1`: 89%; `CO[C@@H]1[C@H](N(C)C(=O)c2ccccc2)C[C@H]2O[C@]1(C)n1c3ccccc3c3c4c(c5c6ccccc6n2c5c31)C(=O)NC4`: 69%. In the case of `C[C@@H](N)[C@H]1CC[C@H](C(=O)Nc2ccncc2)CC1`, the residual activity stood at 94%.

For the compound `Cc1cccc(-c2[nH]c(C(C)(C)C)nc2-c2ccc3c(c2)OCO3)n1`, the residual activity came out at 98%.

Take `Cc1cc(Nc2nc(-c3ccccc3)nc3ccccc23)n[nH]1`: the residual activity turned out to be 2%.

For the compound `O=C1Nc2ccc(Br)cc2/C1=C\c1cc2c([nH]1)CCCC2`, the residual activity amounted to 76%.

Consider `Cc1cc2ncc(-c3ccccc3)nc2cc1C`, for which the residual activity came out at 84%. Same read-out and setting: next, `CCN(CC)C(=O)c1ccc(Nc2nc(OCC3CCCCC3)c3nc[nH]c3n2)cc1`: 5%; `O=C1c2ccccc2-[n+]2ccc3c([nH]c4ccccc43)c21`: 75%; `Cc1ccc(S(=O)(=O)/C=C/C#N)cc1`: 87%. Regarding `c1ccc2c(-c3ccncc3)c[nH]c2c1`, the residual activity is 97%. The same measure, in the same setting: next, `Cc1cncc2cccc(S(=O)(=O)N3CCCN(C(=O)CN)C[C@H]3C)c12`: 91%; `N#CCCc1ccc2c(c1)-c1[nH]c3ccc([N+](=O)[O-])cc3c1CC(=O)N2`: 9%; `c1ccc(-c2n[nH]c3c2oc2ccccc23)cc1`: 73%.

In the case of `CO[C@H]1C[C@@H]2CC[C@@H](C)[C@@](O)(O2)C(=O)C(=O)N2CCCC[C@H]2C(=O)O[C@H]([C@H](C)C[C@@H]2CC[C@@H](O)[C@H](OC)C2)CC(=O)[C@H](C)/C=C(\C)[C@@H](O)[C@@H](OC)C(=O)[C@H](C)C[C@H](C)/C=C/C=C/C=C/1C`, the residual activity amounted to 111%. As to `Nc1cccc(-c2cc3c(Oc4cccc(O)c4)ncnc3[nH]2)c1`, the residual activity is 3%. In the case of `COc1ccc(S(=O)(=O)N(CCO)c2ccccc2CN(C)C/C=C/c2ccc(Cl)cc2)cc1`, the residual activity was 67%.

On to `O=C1Nc2ccccc2/C1=C1/Nc2ccccc2/C1=N\OCCC(O)CO` (configuration not stated), for which the residual activity turned out to be 3%. As to `COc1cc2ncnc(Nc3ccc(NC(=O)c4ccccc4)cc3)c2cc1OC`, the residual activity was 82%. As for `N#Cc1cnc2cnc(NCc3cccnc3)cc2c1Nc1ccc(F)c(Cl)c1`, the residual activity came out at 69%. On the same count and under the same terms, as for `Ic1cccc(CSc2nnc(-c3ccncc3)o2)c1`, the figure is 81%; as for `O=C(Nc1cccc(Nc2cc(Nc3cccc(C(F)(F)F)c3)ncn2)c1)C1CC1`, 69%.

As to `O=[N+]([O-])c1ccc(-c2nc(-c3ccc(F)cc3)c(-c3ccncc3)[nH]2)cc1`, the residual activity is 66%. With `N#CC(C#N)=C(N)/C(C#N)=C/c1ccc(O)cc1`, the residual activity worked out at 67%. Same read-out and setting: as for `O=Nc1c(-c2c(O)[nH]c3ccccc23)[nH]c2ccccc12`, the figure is 11%; as for `CN(C)CCCn1cc(C2=C(c3c[nH]c4ccccc34)C(=O)NC2=O)c2ccccc21`, 79%. Still for that read-out and setting: next, `O=C1Nc2cc(Br)ccc2/C1=C1/Nc2ccccc2/C1=N\O`: 23%; `COc1cc2ncc(-c3ccccc3)nc2cc1OC`: 73%.
